Results taken from ChEMBL document CHEMBL3988442, “University of Dundee, Small-Polar-MMV Screening Library” (2021).
Where “and” joins values, the source holds several entries; their conditions need not be identical. Identical values can stand only once. Screen size: about 53,000 compounds; about 900 (1.7%) showed an effect of 50% or more. The sample holds strong results, similar compounds and a random draw of the others, so the mix is not that of the screen.

Test system: Mycobacterium tuberculosis
Assay: Cornell - Phenotypic assay to identify agents that inhibit growth of Mycobacterium tuberculosis
Format: functional
Parameters: scale not given: direction of the effect not stated beside the values

Row | SMILES | Percent Effect (10 mM as filed; unlikely as a test dose) [%] | Percent Effect (10 mM, 10 mM as filed; unlikely as a test dose)
1 | Cc1noc(C)c1CN1C[C@H](C)[C@]2(CCN(Cc3cccnc3)C2=O)C1.O=C(O)C(F)(F)F.O=C(O)C(F)(F)F | -5.753 | –
2 | COc1cc(N2CCC3(CCN(Cc4csc(C)n4)C3)CC2)ncn1.O=C(O)C(F)(F)F | 24.59 | –
3 | O=C(Nc1cccc(N2CCCC2)c1)C1CCCN1c1nccs1 (stereo unspecified) | 57.22 | –
4 | O=C(O)c1coc(COc2cccc(F)c2)n1 | 15.94 | –
5 | CCOCCC1(CNC(=O)c2ccncc2)CCC1 | 19.62 | –
6 | CCc1cnc(CN(C(C)=O)C2CCN(CCc3ccccc3)C2)o1 (stereo unspecified) | -5.219 | –
7 | COCC(NC(=O)c1cnc(-c2ccncc2)nc1)c1ccnn1C (stereo unspecified) | 1.357 | –
8 | Cc1cc2nc(C(C)C)cc(N3CCC(O)CC3)n2n1 | 7.748 | –
9 | Cn1c(CCN2CCN(c3ccc(O)cc3)CC2)nc2ccccc21 | 103.8 | –
10 | CCc1c(C)sc(NC(=O)CN2CCOCC2)c1C(=O)OC | 13.88 | –
11 | Br.Cc1cccc(N(CC(=O)c2ccccc2)C2=NCCCCC2)c1 | 13.79 | –
12 | CCOc1cccc(CCNC(=O)Cc2ccn[nH]2)n1 | -3.182 | –
13 | Cn1c(CCN2CCN(CCc3ccccc3)CC2)nc2ccccc21 | 76.94 | –
14 | O=C1C(CS(=O)(=O)Nc2ccc(Cl)cc2)=NC(=O)n2cccc21 | 11.65 | –
15 | COc1cc(CNCc2ccc(C(C)O)cc2)cc2c1OCO2 (stereo unspecified) | 3.367 | –
16 | COCC1CCN(c2nc(C(C)(C)C)nc3c2cnn3C)C1 (stereo unspecified) | 57.26 | –
17 | CC1CC(=O)c2cc(C(=O)N3CCN(C)CC3)c(=O)[nH]c2C1 (stereo unspecified) | 4.231 | –
18 | CN(CCC(F)(F)F)c1nc2ccccc2c(=O)[nH]1 | -4.598 | –
19 | CC(=O)N[C@@H]1CN(C2CCN(c3cccc(Cl)c3)CC2)C[C@H]1C(C)C | 62.82 | –
20 | COCCN1CCCC(c2ncc(C(=O)N3CCOCC3)c(C)n2)C1 (stereo unspecified) | -5.414 | –
21 | CS(=O)(=O)N1CCCC(c2nc(-c3ccccc3)c[nH]2)C1 (stereo unspecified) | 4.975 | –
22 | CC(C)OCCCNC(=O)CN1CCN(c2nccs2)CC1 | 4.56 | –
23 | O=C(c1cccs1)N1CCC2(CC1)CN(c1ccsc1)C(=O)CO2 | 16.06 | –
24 | CCCN(CC1CC1)C(=O)Nc1ccc(N2CCSCC2)cc1C | 108.2 | –
25 | NC(=O)c1ccc(C2CCCN2C(=O)CCc2nc3ccccc3s2)s1 (stereo unspecified) | -11.96 | –
26 | Cc1cn2c(n1)CCC(NC(=O)c1[nH]nc(C)c1Br)C2 (stereo unspecified) | -35.87 | –

Row | SMILES | Percent Effect (10 mM as filed; unlikely as a test dose) [%] | Percent Effect (10 mM, 10 mM as filed; unlikely as a test dose)
27 | COc1cccc(Nc2nc(N3CCCC3)nc3c2CNCC3)c1.Cl | 17.23 | –
28 | Cc1cc(C)n(CC(=O)N2CCCCC2CCN(C)C)c(=O)n1 (stereo unspecified) | 19.58 | –
29 | CC1(C)OC(=O)N(CCOc2ccc(F)cc2)C1=O | 15.77 | –
30 | CC(C)CCNC(=O)c1csc(NC2CC2)n1 | 27.3 | –
31 | Oc1cc(C2CCCN(Cc3cccs3)C2)nc(-c2ccccn2)n1 (stereo unspecified) | 76.98 | –
32 | O=C(c1cc(-n2cccn2)ccn1)N(CC(F)(F)F)C1CCCC1 | 17.65 | –
33 | CCc1c(O)nc(SCC(=O)Nc2ccccc2)n(C(C)CC)c1=O (stereo unspecified) | 65.15 | –
34 | Cc1nn(C)c2nc(-c3ccccn3)nc(NCCC3CCCN3C)c12 (stereo unspecified) | -44.58 | –
35 | CC(Oc1ccccc1C(F)(F)F)C(=O)NCC(N)=O (stereo unspecified) | -32.94 | –
36 | CCOC(=O)CC(c1cccc(OC)c1OC)c1c(C)[nH][nH]c1=O (stereo unspecified) | – | 39.38% and 50.02%
37 | CC(=O)Nc1cccc2c1ccn2CC(=O)Nc1n[nH]c(CC(C)C)n1 | -27.06 | –
38 | O=C(CSC1CCCC1)N1CCN(c2ccc(-n3cncn3)nn2)CC1 | -7.169 | –
39 | Cc1nn2c(NC(=O)CSc3nccn3C)csc2nc1=O | -11.03 | –
40 | Cc1cc(N[C@H]2CCCN(Cc3ccccc3)C2)n2nc(C)cc2n1 | -6.549 | –
41 | Oc1nc(N2CCCC2)nc2c1CCN(Cc1ccsc1)CC2 | 2.378 | –
42 | Nc1ccnc(-c2cc(NC3CCNCC3)nc3[nH]ccc23)c1 | 11.63 | –
43 | C=Cn1ncc(CN2CCC(c3ncc(Cl)cc3S(C)(=O)=O)CC2)c1C | 0.06604 | –
44 | CCOCC1CN(Cc2ccncc2)Cc2nn(C)cc21.O=C(O)C(F)(F)F.O=C(O)C(F)(F)F (stereo unspecified) | 12.3 | –
45 | CNC(=O)c1cn2cc(-c3ccccc3Cl)n(CC3CC3)c(=O)c2n1 | 16.32 | –
46 | Br.COc1ccc(C(=O)CN(C2=NCCCCC2)c2ccccc2)cc1 | 15.77 | –
47 | O=C(C1CCC1)N1CCCn2nc(CNc3ncccn3)cc2C1 | 5.205 | –
48 | CC(=O)Nc1nc(C(=O)N2CCCC(c3cc(C)[nH]n3)C2)cs1 (stereo unspecified) | -1.903 | –
49 | Cc1occc1-c1nc(NC2CCCC2)ncc1-c1ccccn1 | 85.8 | –
50 | CC(NC(=O)N1CCN(c2cccs2)CC1)c1ccc(C#N)cc1 (stereo unspecified) | 66.35 | –
51 | O=C(O)c1cnc(N2CCCC2)nc1COc1ccc(F)cc1 | 38.38 | –
52 | Cc1nccn1CCCn1cncc1-c1ccc2c(c1)CC(C)N2C.Cl (stereo unspecified) | 20.63 | –

Row | SMILES | Percent Effect (10 mM as filed; unlikely as a test dose) [%] | Percent Effect (10 mM, 10 mM as filed; unlikely as a test dose)
53 | CCc1cc(N(C)Cc2ccncn2)n2nccc2n1 | -22.97 | –
54 | CCCNC(=O)C(C)n1nc(-c2ccc(C)o2)cc(N)c1=O (stereo unspecified) | 66.1 | –
55 | CC(c1nc(C(C)(C)C)no1)N1CCN(C(=O)CN2CCOCC2)CC1 (stereo unspecified) | 8.353 | –
56 | CCn1ccc(-c2cc(NCCCOc3cccc(C)c3)nc(C)n2)n1 | 27.92 | –
57 | OC1CCN(Cc2cc3c(cc2Br)OCCO3)CC1 | 5.885 | –
58 | Cn1nccc1NCc1cc2cc(F)ccc2o1 | -27.44 | –
59 | Cl.O=S(=O)(N1CCCC1)N1CC[C@H](c2ccccc2)[C@H]2NCCCC[C@H]21 | -130.5 | –
60 | COc1ccc(CNc2ncc(-c3cc(C)no3)c(C(C)C)n2)cc1 | 36.58 | –
61 | O=C(Nc1cccc(OCc2ccc(F)cc2)c1)C1COCCO1 (stereo unspecified) | 107.1 | –
62 | Cc1nn(C)c(N(C)C)c1CNC(C)COc1cccc(F)c1 (stereo unspecified) | 24.93 | –
63 | Cl.Cl.Clc1cccc(C[C@@H]2NCCC[C@@H]2Nc2ccccc2)c1 | 55.37 | –
64 | CC(C)COC(=O)N1CCCN(C(C)c2nc(C(C)C)no2)CC1 (stereo unspecified) | 10.17 | –
65 | OCCN1CCN(Cc2cc3c(cc2Br)OCCO3)CC1 | -50.33 | –
66 | Fc1ccc(OC2CCN(CCn3cncn3)CC2)cc1 | 21.61 | –
67 | Cn1ccc(NC(=O)Cc2ccccc2F)n1 | -2.791 | –
68 | CCOCC1CN(Cc2cnn(C)c2)Cc2ncn(C)c21 (stereo unspecified) | 21.37 | –
69 | Cc1ccc(S(=O)(=O)Nc2cccnc2O)cc1C | -38.51 | –
70 | COc1ccc(CN(Cc2ccco2)Cc2[nH]cnc2C)c(OC)c1.O=C(O)CC(O)(CC(=O)O)C(=O)O | 39.21 | –
71 | CN(C)CCn1c(=O)oc2ccc(NC(=O)CC(C)(C)C)cc21 | 16.94 | –
72 | COc1cc(C(=O)Nc2c(C)noc2C)ccc1C | 19.94 | –
73 | COCC(=O)N1Cc2nc3c(C)c(-c4cccs4)nn3c(O)c2C1 | 3.993 | –
74 | O=S(=O)(c1ccc(F)c(F)c1)N1CCCC(c2nccs2)C1 (stereo unspecified) | -0.9721 | –
75 | Cc1ccccc1CC1(C(=O)O)CCCN(c2ncnc3[nH]ccc23)C1 (stereo unspecified) | 8.891 | –
76 | Cc1c(Br)c(C(F)F)nn1C(C)C(=O)O (stereo unspecified) | 18.88 | –
77 | CCCNC(=O)c1cc(-c2ccn(C(C)C)n2)n2ccccc12 | 54.8 | –
78 | O=C(c1cncs1)N1CCc2[nH]nc(Nc3ccccc3)c2C1 | 58.68 | –

Row | SMILES | Percent Effect (10 mM as filed; unlikely as a test dose) [%] | Percent Effect (10 mM, 10 mM as filed; unlikely as a test dose)
79 | CO[C@@H]1CCC[C@@H](NC(=O)CCCn2cncn2)[C@H]1O | 5.133 | –
80 | CCCc1cc(C(=O)NCCC2=CCCCC2)[nH]n1 | 32.79 | –
81 | O=C(COc1coc(CN2CCCCC2)cc1=O)c1ccccc1 | -5.787 | –
82 | CN1C(=O)C2(CCN(CC3CC3)CC2)c2ccccc21.O=C(O)C(F)(F)F | -19.06 | –
83 | CN1CCCC(c2cccc(-c3cccc(C(F)(F)F)c3)n2)C1 (stereo unspecified) | 30.4 | –
84 | O=C(c1cc(C2CC2)on1)N1CCC(Oc2ncccc2Br)CC1 | 83.65 | –
85 | O=C(N[C@@H]1CCC[C@@H](N2CCCC2)[C@@H]1O)c1cnn2cccnc12 | -2.756 | –
86 | CCN1CCN(c2ccc(NC(C)c3nc(C(C)C)no3)c(C)c2)CC1 (stereo unspecified) | 73.38 | –
87 | Cc1cnn(C2CN(Cc3nnc(Cc4ccccc4)o3)C2)c1 | 75.37 | –
88 | Cc1ccc(-c2nnc(CN3CCN(c4ccccn4)CC3)o2)cc1 | -16.82 | –
89 | CC(Oc1ccc2c(c1)OCO2)C(=O)N1CCC(c2ncc[nH]2)CC1 (stereo unspecified) | -2.052 | –
90 | Cc1cc(NCc2cccc(C#N)c2)ccc1C(=O)N(C)C | 22.32 | –
91 | O=C(Nc1ccnn1Cc1ccc(Cl)cc1)C1CCS(=O)(=O)C1 (stereo unspecified) | -30.31 | –
92 | CCC(C(=O)Nc1ccc2cn(CC)nc2c1)N1CCCC1=O (stereo unspecified) | 13.02 | –
93 | O[C@@H]1C[C@H]2CN(Cc3ccsc3)[C@@H](Cc3ccccc3)CN2C1 | 57.45 | –
94 | Cc1nc(N)ncc1C(=O)N1CCCC1(C)C(=O)N(C)C (stereo unspecified) | 14.34 | –
95 | NC1(c2nc(-c3ccccc3)cc(=O)[nH]2)CCCC1 | 17.2 | –
96 | COc1ccc(N2CCN(C(=O)C3CN(C)C(=O)N3)CC2(C)C)cc1 (stereo unspecified) | 2.102 | –
97 | c1cnnc(N2CCCC2CNCc2nc3ccccc3o2)c1 (stereo unspecified) | 108.2 | –
98 | O=C(O)c1nnn(-c2ccc(F)c(F)c2)c1-c1ccncc1 | 8.364 | –
99 | Cc1cc(-n2cnnn2)n2ncnc2n1 | -30.4 | –
100 | CC(Nc1ncnc2c1CCNC2)c1ccc(C(C)(C)C)cc1 (stereo unspecified) | 24.62 | –
101 | N#Cc1ncn(CC(=O)Cc2c(F)cccc2Cl)n1 | 41.98 | –
